# PubChem BioAssay (EPA / NIEHS)
# Calls of active or inactive are those of the source. The calls were made as follows: active = hit-call score of the fitted dose curve at least 0.9, where 1 is the maximum; inactive = score below 0.9.
# Key:
# [1] = read-out: Tissue plasminogen activator (tPA), PLAT (gene 5327); assay: BSK_BE3C_tPA: BioMAP Diversity Plus: BE3C Assay for Tissue plasminogen activator (tPA) Biomarker Activity (AID 2283041); conditions: primary human bronchial epithelial cells; actives raise or lower the signal;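 as to outcome: tPA level quantified by ELISA one day after compound addition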
# In short: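 Primary human bronchial epithelial cells in the BE3C system, exposed to compound for 24 h. tPA was quantified by ELISA; DMSO served as baseline, with gain or loss of signal fitted. Cytotoxicity checked in parallel cultures by SRB total-protein staining.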
# [2] = read-out: Interleukin-8 (IL8), CXCL8 (gene 3576); assay: BSK_CASM3C_IL8: BioMAP Diversity Plus: CASM3C Assay for Interleukin-8 (IL8) Biomarker Activity (AID 2283042); conditions: primary human coronary artery smooth muscle cells; actives raise or lower the signal;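 also: IL-8 protein level quantified by ELISA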
# [3] = read-out: Human Leukocyte Antigen - DR isotype (HLADR), HLA-DRA (gene 3122); assay: BSK_CASM3C_HLADR: BioMAP Diversity Plus: CASM3C Assay for Human Leukocyte Antigen - DR isotype (HLADR) Biomarker Activity (AID 2283043); conditions: primary human coronary artery smooth muscle cells; actives raise or lower the signal;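 also: cell-surface HLA-DR protein level quantified by ELISA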
# [4] = read-out: Macrophage colony-stimulating factor (MCSF), CSF1 (gene 1435); assay: BSK_CASM3C_MCSF: BioMAP Diversity Plus: CASM3C Assay for Macrophage colony-stimulating factor (MCSF) Biomarker Activity (AID 2283044); conditions: primary human coronary artery smooth muscle cells; actives raise or lower the signal;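 also: M-CSF protein amount quantified by ELISA after 24 h exposure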
# [5] = read-out: Low-density lipoprotein receptor (LDLR), LDLR (gene 3949); assay: BSK_CASM3C_LDLR: BioMAP Diversity Plus: CASM3C Assay for Low-density lipoprotein receptor (LDLR) Biomarker Activity (AID 2283045); conditions: primary human coronary artery smooth muscle cells; actives raise or lower the signal;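 also: LDLR protein level on the cell surface quantified by ELISA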
# [6] = read-out: Monocyte Chemoattractant Protein-1 (MCP1), CCL2 (gene 6347); assay: BSK_CASM3C_MCP1: BioMAP Diversity Plus: CASM3C Assay for Monocyte Chemoattractant Protein-1 (MCP1) Biomarker Activity (AID 2283046); conditions: primary human coronary artery smooth muscle cells; actives raise or lower the signal;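 also: MCP-1 level quantified by ELISA 24 h after dosing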
# [7] = BSK_CASM3C_Proliferation: Cell Proliferation Assessment in the BioMAP Diversity Plus: CASM3C Assay (AID 2283047); conditions: primary human coronary artery smooth muscle cells;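 also: sulforhodamine B total protein stain as relative cell number at 560 nm; sub-confluent cells exposed 48 h before staining; fitted both ways against DMSO so gain or loss of cell number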
# [8] = read-out: Monokine induced gamma interferon (MIG), CXCL9 (gene 4283); assay: BSK_CASM3C_MIG: BioMAP Diversity Plus: CASM3C Assay for Monokine induced gamma interferon (MIG) Biomarker Activity (AID 2283048); conditions: primary human coronary artery smooth muscle cells; actives raise or lower the signal;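 also: MIG protein level measured by ELISA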
# [9] = read-out: serum amyloid A (SAA), SAA1 (gene 6288); assay: BSK_CASM3C_SAA: BioMAP Diversity Plus: CASM3C Assay for serum amyloid A (SAA) Biomarker Activity (AID 2283049); conditions: primary human coronary artery smooth muscle cells; actives raise or lower the signal;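 also: SAA protein level quantified by ELISA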
# [10] = BSK_CASM3C_SRB: Viability Assessment in the BioMAP Diversity Plus: CASM3C Assay (AID 2283050); conditions: primary human coronary artery smooth muscle cells
# [11] = read-out: Thrombomodulin, THBD (gene 7056); assay: BSK_CASM3C_Thrombomodulin: BioMAP Diversity Plus: CASM3C Assay for Thrombomodulin Biomarker Activity (AID 2283051); conditions: primary human coronary artery smooth muscle cells; actives raise or lower the signal;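 also: thrombomodulin protein level measured by ELISA 24 h after dosing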
# [12] = read-out: Tissue Factor, F3 (gene 2152); assay: BSK_CASM3C_TissueFactor: BioMAP Diversity Plus: CASM3C Assay for Tissue Factor Biomarker Activity (AID 2283052); conditions: primary human coronary artery smooth muscle cells; actives raise or lower the signal;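 also: cell surface tissue factor protein level read by ELISA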
# [13] = read-out: Interferon-gamma inducible Protein 10 (IP10), CXCL10 (gene 3627); assay: BSK_hDFCGF_IP10: BioMAP Diversity Plus: hDFCGF Assay for Interferon-gamma inducible Protein 10 (IP10) Biomarker Activity (AID 2283053); conditions: primary human foreskin fibroblasts; actives raise or lower the signal
# In short: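 Primary human foreskin fibroblasts exposed to chemicals for 24 h. IP-10 measured by ELISA; changes fitted bidirectionally against DMSO baseline.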
# [14] = read-out: Urokinase-type plasminogen activator receptor (uPAR), PLAUR (gene 5329); assay: BSK_CASM3C_uPAR: BioMAP Diversity Plus: CASM3C Assay for Urokinase-type plasminogen activator receptor (uPAR) Biomarker Activity (AID 2283054); conditions: primary human coronary artery smooth muscle cells; actives raise or lower the signal;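 also: cell-surface uPAR protein level quantified by ELISA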
# [15] = read-out: Vascular cell adhesion molecule 1 (VCAM1), VCAM1 (gene 7412); assay: BSK_CASM3C_VCAM1: BioMAP Diversity Plus: CASM3C Assay for Vascular cell adhesion molecule 1 (VCAM1) Biomarker Activity (AID 2283055); conditions: primary human coronary artery smooth muscle cells; actives raise or lower the signal;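 also: VCAM-1 protein level quantified by ELISA on the cells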
# [16] = read-out: Collagen III, COL3A1 (gene 1281); assay: BSK_hDFCGF_CollagenIII: BioMAP Diversity Plus: hDFCGF Assay for Collagen III Biomarker Activity (AID 2283056); conditions: primary human foreskin fibroblasts; actives raise or lower the signal
# In short: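 Response relative to DMSO, fitted in both directions, reflects ELISA-measured collagen III in human primary skin fibroblasts 24 h after compound addition.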
# [17] = read-out: Epidermal growth factor receptor (EGFR), EGFR (gene 1956); assay: BSK_hDFCGF_EGFR: BioMAP Diversity Plus: hDFCGF Assay for Epidermal growth factor receptor (EGFR) Biomarker Activity (AID 2283057); conditions: primary human foreskin fibroblasts; actives raise or lower the signal
# In short: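 Primary human foreskin fibroblasts (hDFCGF system), sampled 24 h after dosing; EGFR quantified by ELISA. Bidirectional fit relative to DMSO baseline; SRB total-protein staining in parallel cultures for cytotoxicity.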
# [18] = read-out: Interleukin-8 (IL8), CXCL8 (gene 3576); assay: BSK_hDFCGF_IL8: BioMAP Diversity Plus: hDFCGF Assay for Interleukin-8 (IL8) Biomarker Activity (AID 2283058); conditions: primary human foreskin fibroblasts; actives raise or lower the signal
# In short: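 Fibroblast monolayers (human foreskin, hDFCGF) received test chemical for 24 h before ELISA detection of IL-8; either increases or decreases relative to DMSO count as activity.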
# [19] = BSK_hDFCGF_Proliferation: Cell Proliferation Assessment in the BioMAP Diversity Plus: hDFCGF Assay (AID 2283059); conditions: primary human foreskin fibroblasts;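 also: curves fitted for both rise and fall of signal versus DMSO baseline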
# In short: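 Total protein read at 560 nm after 0.1% SRB staining of TCA-fixed human skin fibroblasts, […]. Activity is fitted in both directions relative to DMSO as baseline.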
# [20] = read-out: Macrophage colony-stimulating factor (MCSF), CSF1 (gene 1435); assay: BSK_hDFCGF_MCSF: BioMAP Diversity Plus: hDFCGF Assay for Macrophage colony-stimulating factor (MCSF) Biomarker Activity (AID 2283060); conditions: primary human foreskin fibroblasts; actives raise or lower the signal
# In short: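 fibroblasts (human foreskin, primary), 24 h post-dose; M-CSF by ELISA; bidirectional fit, DMSO = baseline.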
smiles,measurement,setting,value
CC1=CC(=O)/C(=C(/C)O)C(=O)O1,outcome,[1],inactive
same,outcome,[2],inactive
same,outcome,[3],inactive
same,outcome,[4],inactive
same,outcome,[5],inactive
same,outcome,[6],inactive
same,outcome,[7],inactive
same,outcome,[8],inactive
same,outcome,[9],inactive
same,outcome,[10],inactive
same,outcome,[11],inactive
same,outcome,[12],inactive
same,outcome,[13],inactive
same,outcome,[14],inactive
same,outcome,[15],inactive
same,outcome,[16],inactive
same,outcome,[17],inactive
same,outcome,[18],inactive
same,outcome,[19],inactive
same,outcome,[20],inactive
CC(C)(C)c1csc(-c2cc3cc(OCc4ccccc4CC(=O)O)ccc3o2)n1,AC50,[1],6.81 µM (active)
same,outcome,[2],inactive
same,AC50,[3],29 µM (active)
same,AC50,[4],28.2 µM (active)
same,outcome,[5],inactive
same,outcome,[6],inactive
same,AC50,[7],34 µM (active)
same,outcome,[8],inactive
same,outcome,[9],inactive
same,AC50,[10],31 µM (active)
same,outcome,[11],inactive
same,outcome,[12],inactive
same,AC50,[13],10.2 µM (active)
same,outcome,[14],inactive
same,AC50,[15],15.4 µM (active)
same,AC50,[16],3.19 µM (active)
same,outcome,[17],inactive
same,AC50,[18],18.4 µM (active)
same,AC50,[19],9.8 µM (active)
same,AC50,[20],13 µM (active)
CCCCCCCCCCCCO,AC50,[1],24.8 µM (active)
same,AC50,[2],35 µM (active)
same,AC50,[3],31.5 µM (active)
same,AC50,[4],31.2 µM (active)
same,outcome,[5],inactive
same,AC50,[6],34.7 µM (active)
same,AC50,[7],32.6 µM (active)
same,AC50,[8],31.3 µM (active)
same,AC50,[9],29.4 µM (active)
same,outcome,[10],inactive
same,outcome,[11],inactive
same,AC50,[12],32.3 µM (active)
same,AC50,[13],29.3 µM (active)
same,outcome,[14],inactive
same,AC50,[15],31 µM (active)
same,AC50,[16],15.4 µM (active)
same,AC50,[17],19.8 µM (active)
same,AC50,[18],37.4 µM (active)
same,AC50,[19],26.5 µM (active)
same,AC50,[20],33.4 µM (active)
CCCCCCCCOc1ccc(C(=O)c2ccccc2)c(O)c1,outcome,[1],inactive
same,outcome,[2],inactive
same,outcome,[3],inactive
same,outcome,[4],inactive
same,outcome,[5],inactive
same,outcome,[6],inactive
same,outcome,[7],inactive
same,outcome,[8],inactive
same,outcome,[9],inactive
same,outcome,[10],inactive
same,outcome,[11],inactive
same,outcome,[12],inactive
same,outcome,[13],inactive
same,outcome,[14],inactive
same,outcome,[15],inactive
same,outcome,[16],inactive
same,outcome,[17],inactive
same,outcome,[18],inactive
same,AC50,[19],20 µM (active)
same,outcome,[20],inactive
CC(C)(c1cc(Br)c(O)c(Br)c1)c1cc(Br)c(O)c(Br)c1,AC50,[1],3.37 µM (active)
same,outcome,[2],inactive
same,AC50,[3],33.1 µM (active)
same,AC50,[4],19.1 µM (active)
same,outcome,[5],inactive
same,AC50,[6],30.1 µM (active)
same,AC50,[7],32 µM (active)
same,outcome,[8],inactive
same,AC50,[9],31.9 µM (active)
same,outcome,[10],inactive
same,AC50,[11],25 µM (active)
same,AC50,[12],31.7 µM (active)
same,AC50,[13],6.23 µM (active)
same,AC50,[14],31.2 µM (active)
same,AC50,[15],29.3 µM (active)
same,AC50,[16],3.85 µM (active)
same,outcome,[17],inactive
same,AC50,[18],11.5 µM (active)
same,AC50,[19],3.94 µM (active)
same,AC50,[20],7.47 µM (active)
CN1C(=O)N(c2ccccc2Br)Cc2cnc(Nc3ccc4c(c3)OCC(CO)O4)nc21 (stereo not given),AC50,[1],4.46 µM (active)
same,AC50,[2],14.3 µM (active)
same,AC50,[3],11.5 µM (active)
same,AC50,[4],5.62 µM (active)
same,AC50,[5],37.8 µM (active)
same,AC50,[6],9.73 µM (active)
same,AC50,[7],1.27 µM (active)
same,AC50,[8],32.3 µM (active)
same,AC50,[9],5.98 µM (active)
same,AC50,[10],20 µM (active)
same,outcome,[11],inactive
same,AC50,[12],0.952 µM (active)
same,AC50,[13],21.3 µM (active)
same,AC50,[14],13.6 µM (active)
same,outcome,[15],inactive
same,outcome,[16],inactive
same,outcome,[17],inactive
same,AC50,[18],16.1 µM (active)
same,AC50,[19],11.9 µM (active)
same,AC50,[20],20.4 µM (active)
